# Measured values as given in article PMC7862700, “An all-to-all approach to the identification of sequence-specific readers for epigenetic DNA modifications on cytosine”.
# Experiments:
# Assay in all cases: DAPPL (digital affinity profiling via proximity ligation, sequencing); 10 mM Tris-HCl pH 7.5, 50 mM NaCl, 1 mM DTT, 4% glycerol, room temperature, 30 min; GST-TFs on glutathione beads, 16-mer random dsDNA library, 0.1% formaldehyde crosslink after washing; high values mean tight binding
# FEV = target: T1, FEV (Homo sapiens, UniProt Q99581 1-238); details: protein: recombinant; tags: N-terminal GST; dsDNA, one strand shown
# T1 sequence: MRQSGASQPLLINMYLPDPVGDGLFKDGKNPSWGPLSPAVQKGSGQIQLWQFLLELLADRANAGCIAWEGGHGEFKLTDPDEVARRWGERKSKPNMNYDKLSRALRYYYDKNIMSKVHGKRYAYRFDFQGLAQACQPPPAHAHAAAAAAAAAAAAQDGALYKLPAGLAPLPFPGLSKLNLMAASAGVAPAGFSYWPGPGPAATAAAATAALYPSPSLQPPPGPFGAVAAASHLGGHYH
# How it was run: (§1)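 The binding signal reported is, for every hexamer, its read frequency for a factor over its read frequency for the tag-only sample. Reads came from pools of yeast-expressed, GST-fused human transcription factors on glutathione beads, barcoded with DNA and mixed with that sample, which were incubated with 200 nmole of a random double-stranded 16-mer DNA library in Tris/NaCl/DTT/glycerol buffer at room temperature for 30 min. After washing, the pools were crosslinked with 0.1% formaldehyde, proximity-ligated with BsaI/T4 ligase for 1 h at 37 °C, PCR-amplified and sequenced on an Illumina NextSeq500.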
# ETV5 = ETV5 (Homo sapiens, UniProt P41161 1-510); details: protein: recombinant; tags: N-terminal GST; dsDNA, one strand shown
# How it was run: as §1
# HSF1 = HSF1 (Homo sapiens, UniProt Q00613 1-529); details: protein: recombinant; tags: N-terminal GST; chain copies: 3; dsDNA, one strand shown
# How it was run: as §1
# SPIC = target: T2, SPIC (Homo sapiens, UniProt Q8N5J4 1-248); details: protein: recombinant; tags: N-terminal GST; dsDNA, one strand shown
# T2 sequence: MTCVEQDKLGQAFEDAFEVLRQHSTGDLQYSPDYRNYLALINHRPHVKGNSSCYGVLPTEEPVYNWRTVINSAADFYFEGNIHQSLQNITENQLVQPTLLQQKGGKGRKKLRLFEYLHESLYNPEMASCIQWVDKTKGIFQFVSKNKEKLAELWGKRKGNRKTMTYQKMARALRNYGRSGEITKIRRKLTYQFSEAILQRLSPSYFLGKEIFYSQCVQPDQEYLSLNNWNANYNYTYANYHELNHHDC
# How it was run: as §1
# ELF4 = ELF4 (Homo sapiens, UniProt Q99607 1-663); details: protein: recombinant; tags: N-terminal GST; dsDNA, one strand shown
# How it was run: as §1
# ELK4 = target: T3, ELK4 (Homo sapiens, UniProt P28324-2 1-405); details: protein: recombinant; tags: N-terminal GST; dsDNA, one strand shown
# T3 sequence: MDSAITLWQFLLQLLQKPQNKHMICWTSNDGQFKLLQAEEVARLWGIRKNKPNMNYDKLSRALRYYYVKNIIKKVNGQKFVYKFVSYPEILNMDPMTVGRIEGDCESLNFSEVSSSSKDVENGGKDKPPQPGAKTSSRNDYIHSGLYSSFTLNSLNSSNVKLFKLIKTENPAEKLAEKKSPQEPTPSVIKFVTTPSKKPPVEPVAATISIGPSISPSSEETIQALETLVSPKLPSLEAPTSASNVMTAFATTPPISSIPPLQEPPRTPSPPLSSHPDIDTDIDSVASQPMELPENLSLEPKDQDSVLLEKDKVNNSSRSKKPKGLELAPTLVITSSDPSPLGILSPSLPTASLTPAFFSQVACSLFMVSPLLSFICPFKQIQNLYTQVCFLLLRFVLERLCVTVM
# How it was run: as §1
# ETV2 = target: T4, ETV2 (Homo sapiens, UniProt O00321 1-342); details: protein: recombinant; tags: N-terminal GST; dsDNA, one strand shown
# T4 sequence: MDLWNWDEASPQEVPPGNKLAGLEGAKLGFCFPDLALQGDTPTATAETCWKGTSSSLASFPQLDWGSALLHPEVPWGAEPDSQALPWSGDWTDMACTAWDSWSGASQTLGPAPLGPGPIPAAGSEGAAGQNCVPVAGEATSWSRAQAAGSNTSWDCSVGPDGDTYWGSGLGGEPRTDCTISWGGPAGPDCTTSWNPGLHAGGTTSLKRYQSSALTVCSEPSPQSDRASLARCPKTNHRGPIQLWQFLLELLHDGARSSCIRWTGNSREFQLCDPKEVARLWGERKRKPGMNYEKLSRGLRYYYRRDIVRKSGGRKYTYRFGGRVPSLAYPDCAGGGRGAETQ
# How it was run: as §1
# ELF3 = target: T5, ELF3 (Homo sapiens, UniProt P78545 1-371); details: protein: recombinant; tags: N-terminal GST; dsDNA, one strand shown
# T5 sequence: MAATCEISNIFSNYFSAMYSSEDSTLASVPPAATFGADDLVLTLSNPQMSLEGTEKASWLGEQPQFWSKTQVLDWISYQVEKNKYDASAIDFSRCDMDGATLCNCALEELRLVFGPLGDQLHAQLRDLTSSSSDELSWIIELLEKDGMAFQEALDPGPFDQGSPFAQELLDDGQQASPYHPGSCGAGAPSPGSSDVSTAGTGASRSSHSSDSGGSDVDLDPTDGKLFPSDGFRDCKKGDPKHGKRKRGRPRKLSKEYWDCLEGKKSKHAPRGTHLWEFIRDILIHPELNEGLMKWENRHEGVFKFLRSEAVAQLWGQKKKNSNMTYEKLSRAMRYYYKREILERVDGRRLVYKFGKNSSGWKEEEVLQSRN
# How it was run: as §1
# CRX = CRX (Homo sapiens, UniProt O43186 1-299); details: protein: recombinant; tags: N-terminal GST; dsDNA, one strand shown
# How it was run: as §1
# ETV1 = ETV1 (Homo sapiens, UniProt P50549 1-477); details: protein: recombinant; tags: N-terminal GST; dsDNA, one strand shown
# How it was run: as §1
# ERF = target: T6, ERF (Homo sapiens, UniProt P50548 1-548); details: protein: recombinant; tags: N-terminal GST; dsDNA, one strand shown
# T6 sequence: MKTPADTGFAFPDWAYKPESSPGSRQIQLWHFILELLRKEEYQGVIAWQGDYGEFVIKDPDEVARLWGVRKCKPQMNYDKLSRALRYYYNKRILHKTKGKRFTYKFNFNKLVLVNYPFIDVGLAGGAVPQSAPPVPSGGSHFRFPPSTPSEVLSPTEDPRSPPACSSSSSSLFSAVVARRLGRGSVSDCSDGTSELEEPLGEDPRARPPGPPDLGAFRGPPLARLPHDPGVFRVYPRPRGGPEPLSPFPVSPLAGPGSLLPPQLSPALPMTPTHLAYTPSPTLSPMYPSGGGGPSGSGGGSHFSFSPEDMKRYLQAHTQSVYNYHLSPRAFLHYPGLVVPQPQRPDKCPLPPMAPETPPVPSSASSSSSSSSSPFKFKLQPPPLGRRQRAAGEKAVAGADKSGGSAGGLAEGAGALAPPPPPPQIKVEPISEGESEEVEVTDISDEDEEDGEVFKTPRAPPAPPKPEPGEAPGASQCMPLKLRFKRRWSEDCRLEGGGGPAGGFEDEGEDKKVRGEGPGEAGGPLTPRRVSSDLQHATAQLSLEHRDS
# How it was run: as §1
# ETV3L = target: T7, ETV3L (Homo sapiens, UniProt Q6ZN32 1-361); details: protein: recombinant; tags: N-terminal GST; dsDNA, one strand shown
# T7 sequence: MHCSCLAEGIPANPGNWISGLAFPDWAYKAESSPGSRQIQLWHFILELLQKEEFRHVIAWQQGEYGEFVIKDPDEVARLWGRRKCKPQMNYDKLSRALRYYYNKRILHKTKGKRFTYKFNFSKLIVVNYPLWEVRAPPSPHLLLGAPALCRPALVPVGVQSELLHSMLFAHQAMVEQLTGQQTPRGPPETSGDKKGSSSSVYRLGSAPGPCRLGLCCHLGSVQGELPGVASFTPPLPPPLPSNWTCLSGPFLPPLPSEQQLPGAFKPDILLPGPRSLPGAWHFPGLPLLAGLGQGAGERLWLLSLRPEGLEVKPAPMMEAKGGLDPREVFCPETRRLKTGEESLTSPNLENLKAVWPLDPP
# How it was run: as §1
# ETS2 = target: T8, ETS2 (Homo sapiens, UniProt P15036 1-469); details: protein: recombinant; tags: N-terminal GST; dsDNA, one strand shown
# T8 sequence: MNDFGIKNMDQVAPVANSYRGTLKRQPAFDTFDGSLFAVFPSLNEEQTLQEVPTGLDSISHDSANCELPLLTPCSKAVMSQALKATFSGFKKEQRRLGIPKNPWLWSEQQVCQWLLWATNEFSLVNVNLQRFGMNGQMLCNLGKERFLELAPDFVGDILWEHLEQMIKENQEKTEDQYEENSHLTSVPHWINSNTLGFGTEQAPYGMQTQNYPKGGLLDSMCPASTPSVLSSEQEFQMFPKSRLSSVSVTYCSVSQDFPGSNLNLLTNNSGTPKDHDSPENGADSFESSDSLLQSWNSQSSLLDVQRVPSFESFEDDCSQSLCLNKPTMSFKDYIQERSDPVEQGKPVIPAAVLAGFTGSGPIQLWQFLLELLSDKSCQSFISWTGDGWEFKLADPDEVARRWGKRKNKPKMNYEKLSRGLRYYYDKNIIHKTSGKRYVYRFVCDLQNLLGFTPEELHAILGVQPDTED
# How it was run: as §1
# SPDEF = target: T9, SPDEF (Homo sapiens, UniProt O95238 1-335); details: protein: recombinant; tags: N-terminal GST; dsDNA, one strand shown
# T9 sequence: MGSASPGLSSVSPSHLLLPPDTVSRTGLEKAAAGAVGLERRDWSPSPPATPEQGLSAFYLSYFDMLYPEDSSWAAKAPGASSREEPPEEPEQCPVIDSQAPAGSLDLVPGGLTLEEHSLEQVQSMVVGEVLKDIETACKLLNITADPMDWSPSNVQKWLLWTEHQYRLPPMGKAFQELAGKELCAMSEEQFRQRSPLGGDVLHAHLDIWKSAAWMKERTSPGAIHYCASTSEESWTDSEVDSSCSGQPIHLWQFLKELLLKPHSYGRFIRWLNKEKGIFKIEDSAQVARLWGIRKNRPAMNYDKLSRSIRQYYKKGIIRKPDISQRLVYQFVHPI
# How it was run: as §1
# ETV7 = target: T10, ETV7 (Homo sapiens, UniProt Q9Y603 1-341); details: protein: recombinant; tags: N-terminal GST; dsDNA, one strand shown
# T10 sequence: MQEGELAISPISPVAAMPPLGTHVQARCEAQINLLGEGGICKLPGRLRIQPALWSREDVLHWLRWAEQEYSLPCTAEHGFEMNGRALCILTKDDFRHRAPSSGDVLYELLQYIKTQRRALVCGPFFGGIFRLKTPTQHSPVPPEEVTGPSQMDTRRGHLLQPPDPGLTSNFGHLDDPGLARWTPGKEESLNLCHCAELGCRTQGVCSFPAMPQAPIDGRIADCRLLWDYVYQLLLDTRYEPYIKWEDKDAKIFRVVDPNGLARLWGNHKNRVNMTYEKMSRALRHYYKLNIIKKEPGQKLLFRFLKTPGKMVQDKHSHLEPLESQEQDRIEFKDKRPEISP
# How it was run: as §1
# ELF5 = target: T11, ELF5 (Homo sapiens, UniProt Q9UKW6-2 1-255); details: protein: recombinant; tags: N-terminal GST; dsDNA, one strand shown
# T11 sequence: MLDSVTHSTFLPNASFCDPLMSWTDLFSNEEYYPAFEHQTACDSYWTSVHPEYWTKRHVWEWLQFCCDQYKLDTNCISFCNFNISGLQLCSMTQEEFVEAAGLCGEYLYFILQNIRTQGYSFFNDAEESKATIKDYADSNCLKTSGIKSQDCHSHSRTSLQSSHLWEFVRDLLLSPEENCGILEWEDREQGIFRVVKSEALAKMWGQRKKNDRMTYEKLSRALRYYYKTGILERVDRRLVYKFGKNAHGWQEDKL
# How it was run: as §1
# ETV3 = target: T12, ETV3 (Homo sapiens, UniProt P41162-2 1-143); details: protein: recombinant; tags: N-terminal GST; dsDNA, one strand shown
# T12 sequence: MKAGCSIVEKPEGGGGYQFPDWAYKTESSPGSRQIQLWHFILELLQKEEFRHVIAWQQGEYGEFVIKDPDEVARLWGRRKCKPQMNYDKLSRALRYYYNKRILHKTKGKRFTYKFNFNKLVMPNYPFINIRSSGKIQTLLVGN
# How it was run: as §1
# ETV6 = ETV6 (Homo sapiens, UniProt P41212 1-452); details: protein: recombinant; tags: N-terminal GST; dsDNA, one strand shown
# How it was run: as §1
# ETV1, sequence (P50549 whole entry): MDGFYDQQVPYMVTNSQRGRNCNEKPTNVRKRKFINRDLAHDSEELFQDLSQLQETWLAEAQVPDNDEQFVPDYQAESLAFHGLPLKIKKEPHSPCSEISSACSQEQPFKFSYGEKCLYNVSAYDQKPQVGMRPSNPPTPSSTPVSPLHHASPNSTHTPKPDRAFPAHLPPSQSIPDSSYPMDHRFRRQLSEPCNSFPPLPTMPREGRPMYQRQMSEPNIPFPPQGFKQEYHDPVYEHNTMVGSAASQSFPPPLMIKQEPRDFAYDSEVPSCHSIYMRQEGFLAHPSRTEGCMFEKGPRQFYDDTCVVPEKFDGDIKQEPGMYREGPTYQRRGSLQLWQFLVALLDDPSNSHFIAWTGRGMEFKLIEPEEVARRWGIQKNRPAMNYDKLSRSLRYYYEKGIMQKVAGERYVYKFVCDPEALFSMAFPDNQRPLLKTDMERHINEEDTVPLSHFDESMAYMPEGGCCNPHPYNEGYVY
# CRX, sequence (O43186 whole entry): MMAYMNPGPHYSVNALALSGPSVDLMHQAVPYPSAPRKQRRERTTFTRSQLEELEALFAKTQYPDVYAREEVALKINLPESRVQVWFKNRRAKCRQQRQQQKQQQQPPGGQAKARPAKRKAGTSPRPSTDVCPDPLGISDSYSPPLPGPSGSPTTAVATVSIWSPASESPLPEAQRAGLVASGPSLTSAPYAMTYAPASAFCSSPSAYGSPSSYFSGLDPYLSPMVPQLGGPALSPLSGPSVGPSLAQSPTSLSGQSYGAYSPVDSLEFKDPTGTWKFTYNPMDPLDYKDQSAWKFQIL
# ELF4, sequence (Q99607 whole entry): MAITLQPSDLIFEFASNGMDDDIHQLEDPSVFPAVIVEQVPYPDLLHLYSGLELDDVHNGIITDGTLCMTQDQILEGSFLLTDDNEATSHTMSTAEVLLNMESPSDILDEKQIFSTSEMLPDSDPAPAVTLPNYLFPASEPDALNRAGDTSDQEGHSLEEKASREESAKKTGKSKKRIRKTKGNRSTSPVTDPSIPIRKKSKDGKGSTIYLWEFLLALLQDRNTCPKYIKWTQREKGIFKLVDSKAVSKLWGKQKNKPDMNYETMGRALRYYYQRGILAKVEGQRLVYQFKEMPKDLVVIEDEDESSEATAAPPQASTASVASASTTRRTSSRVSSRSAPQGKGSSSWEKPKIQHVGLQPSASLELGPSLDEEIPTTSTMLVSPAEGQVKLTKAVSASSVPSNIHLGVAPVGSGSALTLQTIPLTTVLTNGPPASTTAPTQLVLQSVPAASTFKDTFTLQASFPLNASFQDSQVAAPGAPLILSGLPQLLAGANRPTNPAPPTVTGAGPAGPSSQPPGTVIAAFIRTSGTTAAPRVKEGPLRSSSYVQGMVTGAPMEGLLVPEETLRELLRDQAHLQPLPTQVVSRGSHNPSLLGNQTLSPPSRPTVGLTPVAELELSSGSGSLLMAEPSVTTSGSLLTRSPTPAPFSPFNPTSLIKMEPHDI
# ETV6, sequence (P41212 whole entry): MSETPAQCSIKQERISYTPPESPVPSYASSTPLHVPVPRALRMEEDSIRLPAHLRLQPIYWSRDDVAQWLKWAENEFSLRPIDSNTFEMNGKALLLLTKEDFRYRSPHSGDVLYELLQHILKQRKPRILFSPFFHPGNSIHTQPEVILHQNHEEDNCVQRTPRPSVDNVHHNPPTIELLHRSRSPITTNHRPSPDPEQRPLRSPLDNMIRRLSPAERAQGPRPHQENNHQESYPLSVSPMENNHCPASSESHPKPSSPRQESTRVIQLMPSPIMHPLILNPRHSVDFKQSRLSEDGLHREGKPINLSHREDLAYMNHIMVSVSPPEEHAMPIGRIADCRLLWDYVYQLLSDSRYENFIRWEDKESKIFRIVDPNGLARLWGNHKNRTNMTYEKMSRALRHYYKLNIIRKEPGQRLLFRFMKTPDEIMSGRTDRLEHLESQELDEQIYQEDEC
# HSF1, sequence (Q00613 whole entry): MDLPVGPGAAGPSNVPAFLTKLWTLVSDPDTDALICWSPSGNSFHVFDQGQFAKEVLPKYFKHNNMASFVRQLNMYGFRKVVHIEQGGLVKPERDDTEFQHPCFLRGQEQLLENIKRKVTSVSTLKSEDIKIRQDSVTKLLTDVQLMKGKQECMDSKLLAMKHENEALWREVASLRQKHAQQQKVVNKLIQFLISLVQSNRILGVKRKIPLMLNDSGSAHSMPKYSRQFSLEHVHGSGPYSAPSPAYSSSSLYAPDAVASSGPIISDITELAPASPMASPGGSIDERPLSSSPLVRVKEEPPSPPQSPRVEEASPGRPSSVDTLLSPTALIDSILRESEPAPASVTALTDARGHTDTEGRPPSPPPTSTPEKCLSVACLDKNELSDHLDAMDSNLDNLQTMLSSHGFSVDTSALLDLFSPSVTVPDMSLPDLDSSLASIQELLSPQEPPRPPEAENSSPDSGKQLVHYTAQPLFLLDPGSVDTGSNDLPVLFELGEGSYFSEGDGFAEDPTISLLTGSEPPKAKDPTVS
# ETV5, sequence (P41161 whole entry): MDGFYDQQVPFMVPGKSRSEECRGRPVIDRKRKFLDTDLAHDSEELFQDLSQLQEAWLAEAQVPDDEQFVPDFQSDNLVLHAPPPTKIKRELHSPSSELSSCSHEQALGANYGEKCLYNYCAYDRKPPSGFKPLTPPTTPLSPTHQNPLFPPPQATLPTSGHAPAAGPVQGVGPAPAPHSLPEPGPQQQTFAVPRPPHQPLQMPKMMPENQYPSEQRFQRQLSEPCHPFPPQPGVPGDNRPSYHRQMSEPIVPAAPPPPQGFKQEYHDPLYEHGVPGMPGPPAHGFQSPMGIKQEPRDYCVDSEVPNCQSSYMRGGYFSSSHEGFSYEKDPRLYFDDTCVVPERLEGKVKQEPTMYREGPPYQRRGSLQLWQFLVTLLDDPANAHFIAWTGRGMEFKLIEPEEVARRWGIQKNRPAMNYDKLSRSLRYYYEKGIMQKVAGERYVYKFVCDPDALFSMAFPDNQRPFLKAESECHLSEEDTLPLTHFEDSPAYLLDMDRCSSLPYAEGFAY
sequence,measurement,setting,value
CCTCAG,binding signal,FEV,"1.21 fold enrichment (6-mer frequency, TF over GST control)"
same,binding signal,ETV5,"1.12 fold enrichment (6-mer frequency, TF over GST control)"
same,binding signal,HSF1,"1.07 fold enrichment (6-mer frequency, TF over GST control)"
same,binding signal,SPIC,"1.17 fold enrichment (6-mer frequency, TF over GST control)"
same,binding signal,ELF4,"1.3 fold enrichment (6-mer frequency, TF over GST control)"
same,binding signal,ELK4,"1.4 fold enrichment (6-mer frequency, TF over GST control)"
same,binding signal,ETV2,"1.37 fold enrichment (6-mer frequency, TF over GST control)"
same,binding signal,ELF3,"1.35 fold enrichment (6-mer frequency, TF over GST control)"
same,binding signal,CRX,"1.15 fold enrichment (6-mer frequency, TF over GST control)"
same,binding signal,ETV1,"1.13 fold enrichment (6-mer frequency, TF over GST control)"
same,binding signal,ERF,"1.35 fold enrichment (6-mer frequency, TF over GST control)"
same,binding signal,ETV3L,"1.27 fold enrichment (6-mer frequency, TF over GST control)"
same,binding signal,ETS2,"1.25 fold enrichment (6-mer frequency, TF over GST control)"
same,binding signal,SPDEF,"1.1 fold enrichment (6-mer frequency, TF over GST control)"
same,binding signal,ETV7,"1.1 fold enrichment (6-mer frequency, TF over GST control)"
same,binding signal,ELF5,"1.14 fold enrichment (6-mer frequency, TF over GST control)"
same,binding signal,ETV3,"1.17 fold enrichment (6-mer frequency, TF over GST control)"
same,binding signal,ETV6,"1.15 fold enrichment (6-mer frequency, TF over GST control)"
